# High-throughput results (PubChem)
# The list is not random: actives were taken first. Their share in the collection is about 10%.
# IMPase inh: membrane-permeable compound that blocks inositol monophosphatase; 120,000 tested, under 10 active; inhibition (IP1 accumulation), % at 46.1 µM; AID 901; P97697; CHO-M1 cells, IP1 accumulation, HTRF TR-FRET ratio; active means well fitted curve in the direction sought with a large enough effect in the signal ratio, not every such curve was filed as active; inconclusive means small, poorly fitted or top-dose-only effect, or a change in a side signal; inactive means no such curve, though single readings can be large or run the other way; the % refers to the signal ratio;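 further: cells stimulated with carbachol in lithium chloride buffer; plate controls were DMSO basal wells for no effect and reference inhibitor wells for full effect; higher means more IMPase inhibition seen as more IP1 and lower FRET ratio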
#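 CHO-M1, 2000 cells/well, cultured 16–30 h; cpd up to 46 uM; carbachol (50 uM solution, stimulation buffer w/ 50 mM LiCl, pH 7.4), 30 min 37C; IP-One TR-FRET, 10 min RT; Ex 320/Em 665, 620; Hill-fit AC50.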
# LMNA splice mod: modulators of lamin A splicing; HeLa LMNA splicing GFP/RFP minigene ratio, 48 h; Potency, µM (highest dose often 46.1 µM), for inactives: at the highest dose ratio change, negative = inhibition, actives largely listed as inhibitors; actives 0.01% (n = 200,000); AID 1487; active means well fitted inhibition curve with a large enough effect in the signal ratio, with a control signal flat, not every such curve was filed as active; inconclusive means small, poorly fitted or top-dose-only effect, or effect the other way, or a change in a side signal; the % refers to the signal ratio; further: potency means the concentration at half of the fitted maximal effect; on the % scale 0 is the no-effect control and ±100 the full control effect
#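 S3 HeLa stable clones carrying a lamin A-EGFP splicing minigene plus DsRed2 were seeded at 600 cells/well in Opti-MEM with 2% FBS, pin-dosed and incubated 48 h at 37°C. Acumen cytometry (488 nm) gave the GFP/RFP total-intensity ratio.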
# HPGD block: blocks human HPGD enzyme activity | purified HPGD, NADH fluorescence kinetic, PGE2 substrate | Potency, µM, for inactives: top-dose activity change, negative = inhibition, usual class: inhibitors | AID 894 | P15428 | actives 4.3% (n = 150,000); active means well fitted inhibition curve with a large enough effect, not every such curve was filed as active; inconclusive means small, poorly fitted or top-dose-only effect, or another doubt; inactive means no such curve, though single readings can be large or run the other way; further: potency means the concentration at half of the fitted maximal effect; on the % scale 0 is the no-effect control and ±100 the full control effect
# Target sequence (P15428 whole entry, looked up): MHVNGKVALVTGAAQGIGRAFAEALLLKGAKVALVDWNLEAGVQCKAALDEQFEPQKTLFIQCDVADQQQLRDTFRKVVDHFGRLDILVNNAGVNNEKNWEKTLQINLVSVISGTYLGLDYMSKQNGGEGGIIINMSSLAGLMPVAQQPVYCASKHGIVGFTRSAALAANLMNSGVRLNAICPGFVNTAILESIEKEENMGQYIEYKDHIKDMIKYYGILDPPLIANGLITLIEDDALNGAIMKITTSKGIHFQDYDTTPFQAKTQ
#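 20 nM HPGD preincubated 15 min at room temperature with compound in 50 mM Tris-HCl pH 8, 0.01% Tween 20. Started with 1 mM NAD+ and 30 uM prostaglandin E2; NADH fluorescence (360/450 nm) read 5 times over 30-s intervals, last minus first.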
# Luc counter: Kinase-Glo luciferase inhibition (counter-screen); Potency, µM (highest dose often 38.3 µM), for inactives: at the top dose activity change, negative = inhibition, hits mostly inhibitors; Kinase-Glo luciferase, ATP luminescence, 8 min; AID 1379; actives 0.28% (n = 200,000); active means well fitted inhibition curve with a large enough effect; inconclusive means small, poorly fitted or top-dose-only effect; further: potency means the concentration at half of the fitted maximal effect; on the % scale 0 is the no-effect control and ±100 the full control effect; nearly all actives have a fitted effect of over 60% in size
#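 Substrate mix (final 50 mM imidazole pH 7.2, 50 mM KCl, 7 mM MgCl2, 10 uM ATP, 0.01% Tween 20, 0.05% BSA) plus pin-tool compound, then Kinase-Glo detection mix; 8 min ambient, luminescence read.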
# ALDH1A1 inh-1: ALDH1A1 (human) enzyme inhibition | P00352 | Purified ALDH1A1, NADH fluorescence, propionaldehyde substrate | Potency, µM (titrated, usually from 75.3 µM), for inactives: top-dose activity, negative = inhibition, actives largely listed as inhibitors | actives 7.3% (n = 220,000); active means well fitted inhibition curve with a large enough effect, not every such curve was filed as active; inconclusive means small, poorly fitted or top-dose-only effect, or another doubt; inactive means no such curve, though single readings can be large or run the other way;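 further: potency means the concentration at half of the fitted maximal effect; plate controls were no enzyme wells and a reference inhibitor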
# PNC assembly inh: perinucleolar compartment assembly inhibition; PC3M PTB-GFP, PNC prevalence imaging, 16 h; hits give low values; activity change (PNC), negative = inhibition, % at 10 µM; actives 3.1% (n = 140,000);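 active means readout at or below -70, meaning at least 70% loss of cells showing the perinucleolar compartment, a nuclear body marking cancer cells; inconclusive means readout between -30 and a set limit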;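 further: plate controls were DMSO wells for no effect and camptothecin positive control wells for full effect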
#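 Compounds are pinned in duplicate onto adhered PC3M cells stably expressing GFP-tagged PTB and incubated 16 h at 37 C. Cells are then fixed, nuclei stained with Hoechst, and PNC-positive cells counted.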
# HPGD inh conf: confirmation of human HPGD inhibitors. Potency, µM (highest dose often 57.1 µM), for inactives: at the highest dose activity change, negative = inhibition, most hits filed as inhibitors. actives 90% (n = 90). shares compounds with HPGD block. recombinant HPGD, NADH fluorescence, PGE2 substrate
# ALDH1A1 inh-2: Confirms inhibition of human ALDH1A1 with counterscreen | shares compounds with ALDH1A1 inh-1 | purified ALDH1A1, NADH fluorescence, propionaldehyde/NAD+ | actives 90% (n = 90) | Potency, µM (doses to about 57.1 µM), inactives show top-dose activity change, negative = inhibition, actives largely listed as inhibitors
# * hit, by the source's call; ? = inconclusive; nt = not tested or not shown; [ ] = remark or other dose. Unless noted, the call rests on the fitted dose curve.
SMILES,IMPase inh,LMNA splice mod,HPGD block,Luc counter,ALDH1A1 inh-1,PNC assembly inh,others
C=Cc1ccccc1,nt,nt,-4.0%,nt,?,nt,
CC(C)[C@@]1(NC(=O)[C@H]2CC3c4cccc5[nH]cc(c45)C[C@H]3N(C)C2)O[C@@]2(O)C3CCCN3C(=O)[C@@H](Cc3ccccc3)N2C1=O (stereo partly drawn),nt,?,nt,nt,-1.5%,nt,
O=P1(NC2CCCC2)COc2ccccc2OC1,3.2,-6.9%,0.0708µM*,10.6%,-9.3%,-25.8,HPGD inh conf=0.159µM*
CCOC(=O)C(NC(C)=O)C(OC(C)=O)c1cccc(N(CCCl)CCCl)c1 (stereo not drawn),5.1,?,-0.3%,3.7%,5.6%,-118.9*,
CC12CC(c3ccccc3O1)C(C(=O)OCc1ccccc1)C(=O)N2 (stereo not drawn),15.1,-1.8%,-6.4%,2.0%,0.6%,-118.9*,
O=P1(NCc2ccco2)COc2ccccc2OC1,-6.6,0.5%,1µM*,-7.0%,0.3%,-12.7,HPGD inh conf=1µM*
C[C@@H]1Cc2cc3c(cc2C(c2ccc(N)cc2)=NN1)OCO3,-0.4,nt,nt,nt,nt,nt,
CCS(=O)(=O)N1N=C(c2cccc(NS(C)(=O)=O)c2)CC1c1ccccc1 (stereo not drawn),nt,?,nt,-0.4%,12.6µM*,nt,
O=C1C=CC(=O)c2c1ccc1c2ccc2ccccc21,-0.6[20.6 µM],?,11.2µM*,-0.8%[17.1 µM],0.316µM*,nt,ALDH1A1 inh-2=0.316µM*
CCCCn1c(O)c(C(C)=NCCN2CCOCC2)c(=O)[nH]c1=O,3.2,-1.9%,-3.7%,-3.3%,-13.7%,-27.6,
O=C1NC(=O)C(=Cc2ccc(OCC(=O)N3CCOCC3)cc2)C(=O)N1,nt,?,-20.2%,-1.4%,5.01µM*,-22.7,
CN1CCN(c2ccc(C(N)=O)cc2[N+](=O)[O-])CC1,nt,-9.3%,0.4%,-0.8%,8.0%,-1.5,
COC1C(O)C(C)O[C@H](OC2CC[C@@]3(C=O)C4CC[C@]5(C)C(C6=CC(=O)OC6)CC[C@@]5(O)C4CC[C@@H]3C2)C1O (stereo partly drawn),nt,nt,-6.7%,-5.2%,-4.2%,nt,
